U2OS ROS induce: inducers of reactive oxygen species in cancer cells; U2OS ROS induction, H2DCF-DA fluorescence; ROS induction (% of piperlongumine), % at 10 µM; actives 2% (n = 46,000); AID 624156; in the data active = ROS induction above about 79%, passing the limit was not always enough;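 note: 0% = DMSO vehicle median and 100% = reference compound median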
YB-1 expr inh: YB-1 expression inhibition | U2OS, qRT-PCR YB-1 vs CDIP delta delta Cp, 16 h; hits give high values; zero = DMSO, each unit about twofold | delta delta Cp (YB-1 minus CDIP) (test concentration not listed) | actives 0.37% (n = 30,000) | AID 434959;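 active = delta delta Cp rounded down to an integer at or above 3, about 3 SD of DMSO wells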;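 note: higher means less YB-1 transcript or more CDIP transcript relative to DMSO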
BJeLR viab HTS: compounds reducing viability of BJeLR cells. BJeLR fibroblasts viability, CellTiterGlo ATP luminescence, 48 h; HRASV12, hTERT and SV40 LT/ST transformed. viability loss activity score, % (no concentration beside the values). actives 0.64% (n = 30,000). AID 2275; in the data active = viability loss activity score above about 50%;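 note: higher score means fewer live cells and less ATP luminescence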
MITF inh: inhibitors of MITF; TRPM1 promoter luciferase, luminescence, 24 h; inhibition, % (concentration not given with the values); actives 0.28% (n = 37,000); in the data active = inhibition above about 85%;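 note: human melanocyte line stably carrying TRPM1 promoter luciferase reporter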
Starred values were filed as active, the others as inactive; ? = inconclusive; . = no result shown. An excerpt weighted towards active compounds, which were near 2.5% of everything screened.

SMILES	U2OS ROS induce	YB-1 expr inh	BJeLR viab HTS	MITF inh
C[C@@H]1CN([C@@H](C)CO)C(=O)Cc2cc(NC(=O)c3ccncc3)ccc2O[C@@H]1CN(C)Cc1ccc(Oc2ccccc2)cc1	5	-0.065	.	12
COc1ccc(S(=O)(=O)N(C)C[C@@H]2OCCCC[C@@H](C)Oc3ccc(NS(=O)(=O)c4ccc(F)cc4)cc3C(=O)N([C@H](C)CO)C[C@@H]2C)cc1	128*	-0.24	.	36
C[C@@H]1CCCCO[C@H](CN(C)C(=O)CCCN(C)C)[C@@H](C)CN([C@H](C)CO)C(=O)c2cc(NS(=O)(=O)c3ccccc3)ccc2O1	-17	4.9*	.	1
CCCN1C(=O)/C(=C/C=C2/Oc3ccccc3N2CCC(=O)O)N(CCO)C1=S	-7	.	6	.
CC1=C(C(=O)Nc2ccc(C)cc2)C2(CCCCC2)OC1=O	.	.	-5	.
COc1ccc([N+](=O)[O-])cc1NC(=O)C1(c2ccc(OC)c(OC)c2)CCOCC1	.	.	.	-2
CCC1Oc2ccc(C)cc2N(CC(=O)NCCCN2CCN(c3ccccc3F)CC2)C1=O (stereo not drawn)	7	.	-1	.
CCCCc1c(-c2ccc(O)cc2)[nH]c2nccnc12	4	3.3*	-7	22
C[C@@H]1CCCCO[C@@H](CN(C)S(=O)(=O)c2ccccc2)[C@@H](C)CN([C@H](C)CO)C(=O)c2cc(NS(=O)(=O)c3ccc(F)cc3)ccc2O1	206*	-0.26	.	27
O=C(c1cc2n(n1)C(C(F)(F)F)CC(c1ccco1)N2)N1CCCCC1 (stereo not drawn)	.	.	0	.
CC(=O)[C@@]1(O)CCC2C3CCC4=CC(=O)CC[C@]4(C)C3CC[C@@]21C (stereo partly drawn)	155*	-0.061	-4	12
C[C@H]1CN([C@@H](C)CO)C(=O)c2cc(NC(=O)CCCCCC(=O)Nc3ccccc3N)ccc2O[C@@H]1CN(C)C(=O)Nc1ccc(F)cc1	108*	0.48	4	-16
COc1ccc(OC)c(NC(=O)COc2ccc3c(C)cc(=O)oc3c2)c1	3	.	.	-22
C[C@@H]1CN([C@H](C)CO)C(=O)Cc2cc(NC(=O)CCN3CCOCC3)ccc2O[C@@H]1CN(C)Cc1ccc(Oc2ccccc2)cc1	87*	-0.087	.	-6
CN(C)c1ccc(C(=C2C=CC(=[N+](C)C)C=C2)c2ccc(N(C)C)cc2)cc1	341*	-0.27	127*	109*
Cc1cc(C(=O)Nc2cccc3c2O[C@@H](CN(C)Cc2ccc(-c4ccccc4)cc2)[C@H](C)CN([C@@H](C)CO)C3=O)n(C)n1	?	-0.31	0	49
Cc1cc(NCCO)n2c(nc3ccccc32)c1C#N	7	.	2	.
O=C(Nc1ccc(Cl)cc1)Nc1cccc(-c2cn3cccnc3n2)c1	.	.	6	.
COc1ccc(-n2c(-c3cccc(OC)c3)csc2=NCc2cccnc2)cc1	116*	0.34	5	54
Cc1ccc(C)c(-c2csc(NC(=O)CCCc3ccccc3)c2C(N)=O)c1	?	.	5	.
Cc1ccc(S(=O)(=O)NC2c3ccccc3Oc3ccccc32)cc1	1	.	7	.
Cc1noc(C)c1NC(=O)N(C)C[C@H]1Oc2ccc(NC(=O)Nc3ccc(F)cc3)cc2C(=O)N([C@H](C)CO)C[C@@H]1C	82*	0.24	.	-9
COc1ccc(C)cc1NC(=O)CSc1nnc(-c2ccc(Cl)c(Cl)c2)n1C	9	.	.	7
O=C(CN1C(C(=O)c2ccccc2)C(=O)c2ccccc2S1(=O)=O)c1ccccc1 (stereo not drawn)	-17	.	3	.
C[C@@H]1CN([C@H](C)CO)C(=O)Cc2cc(NC(=O)C3CCCCC3)ccc2O[C@@H]1CN(C)Cc1ccc2c(c1)OCO2	141*	0.61	.	4
SMILES	U2OS ROS induce	YB-1 expr inh	BJeLR viab HTS	MITF inh
CC(CC(O)C1OC1(C)C)[C@@H]1CCC2(C)C3=CCC4C(C)(C)C(=O)CCC4(C)C3CC[C@@]12C (stereo partly drawn)	60	-0.21	1	60
CN(C)c1nc(Cl)nc(N(C#N)CN2C(=O)c3ccccc3C2=O)n1	168*	0.22	-3	-4
CCn1c(C(=O)N2CCCC(C(=O)NC(C)c3ccc4c(c3)OCCO4)C2)cc2sccc21 (stereo not drawn)	-6	.	3	.
COc1ccc(CN(C)C[C@@H]2Oc3ccc(NC(=O)Nc4ccc(C(F)(F)F)cc4)cc3CC(=O)N([C@H](C)CO)C[C@@H]2C)cc1	6	9.7*	.	32
COC(=O)C(CC#Cc1ccc2c(c1)[C@]1(C(=O)N2)[C@H](c2ccccc2OCCO)N2[C@H](c3ccccc3)[C@H](c3ccccc3)OC(=O)[C@H]2[C@@H]1C(=O)N1CCc2cc(OC)c(OC)cc2C1)C(=O)OC	175*	-0.24	.	.
COc1ccc(S(=O)(=O)N(C)C[C@@H]2OCCCC[C@@H](C)Oc3ccc(NC(=O)NC4CCCCC4)cc3C(=O)N([C@H](C)CO)C[C@@H]2C)cc1	140*	-0.0028	.	8
C[C@H](CO)N1C[C@H](C)[C@H](CN(C)C(=O)Nc2cccc3ccccc23)Oc2ncc(-c3cc4ccccc4o3)cc2C1=O	115*	0.48	.	.
Cc1cc(C(=O)Nc2cccc3c2O[C@H](CN(C)S(=O)(=O)c2cccs2)[C@H](C)CN([C@@H](C)CO)C3=O)n(C)n1	14	20*	-4	-9
COc1ccc(C[C@H](N)C(=O)N[C@@H]2[C@@H](CO)OC(n3cnc4c(N(C)C)ncnc43)[C@@H]2O)cc1 (stereo partly drawn)	-4	0.076	2	106*
CC(C)(C)NS(=O)(=O)c1cccs1	.	.	-1	.
C[C@H]1CN([C@@H](C)CO)C(=O)Cc2cc(NC(=O)CCCN(C)C)ccc2O[C@@H]1CN(C)CC1CCCCC1	5	0.23	.	10
CCCCn1nnc2c(=O)oc3ccccc3c21	187*	.	3	.
O=C(CCc1ccccc1)Nc1ccc(-c2nc3ccccc3o2)cc1	4	.	4	.
Cc1noc(C)c1S(=O)(=O)N(C)C[C@H]1Oc2c(NC(=O)c3ccc(-c4nccs4)cc3)cccc2C(=O)N([C@H](C)CO)C[C@H]1C	106*	-0.27	4	-14
N#C/C(=C\N1CCC(n2cccc2)CC1)S(=O)(=O)c1ccccn1	-11	.	-1	.
C[C@@H]1CCCCO[C@H](CN(C)S(=O)(=O)c2ccc(F)cc2)[C@@H](C)CN([C@H](C)CO)C(=O)c2cc(NC(=O)Nc3ccc(F)cc3)ccc2O1	54	-0.13	.	14
C=C1C(=O)O[C@H]2[C@H]1[C@@H](OC(=O)C(C)(O)C(C)Cl)C(OC(C)=O)/C(C(=O)OC)=C\CC[C@@]1(C)O[C@H]21 (stereo partly drawn)	68	0.83	85*	-9
C[C@@H]1CCCCO[C@H](CN(C)CC2CCCCC2)[C@@H](C)CN([C@H](C)CO)C(=O)c2cc(NS(=O)(=O)c3ccc(F)cc3)ccc2O1	98*	0.057	.	-1
C/C=C(/C)C(=O)O[C@H]1[C@H](OC(=O)/C(C)=C\C)[C@]2(CO)[C@H](O)C[C@]3(C)C(=CCC4[C@@]5(C)CC[C@H](OC6OC(C(=O)O)C(O)C(OC7OC(C)C(O)C(OC8OC(CO)C(O)C(O)C8O)C7O)C6O)C(C)(C)C5CC[C@]43C)[C@@H]2CC1(C)C (stereo partly drawn)	-38	-1.1	125*	102*
CCc1ccc(NC(=O)Cn2cc3c(n2)CCCC3)cc1	-12	.	4	.
COC(=O)C(CC#Cc1ccc2c(c1)[C@]1(C(=O)N2)[C@H](c2ccc(OCCO)cc2)N2[C@H](c3ccccc3)[C@H](c3ccccc3)OC(=O)[C@H]2[C@@H]1C(=O)N1CCCCCCC1)C(=O)OC	128*	0.048	.	.
Cc1cc(C(=O)Nc2cccc3c2O[C@@H](CN(C)Cc2ccc(C(=O)Nc4ccccc4N)cc2)[C@H](C)CN([C@H](C)CO)C3=O)n(C)n1	29	-0.11	.	0
CC(C)NC(=O)N(C)C[C@H]1Oc2c(NS(=O)(=O)c3cn(C)cn3)cccc2C(=O)N([C@H](C)CO)C[C@H]1C	-4	12*	1	-13

Screening data deposited in PubChem by Broad Institute.
